Here are results for 34 compounds from PubChem BioAssay (NCATS).

Inconclusive results are not listed. Where a call stands in place of a potency, no number is given. Calls of active or inactive are those of the source. Calls follow the shape of the dose curve; as a rule, active = well fitted curve in the direction sought with a large enough effect; inconclusive = small, poorly fitted or top-dose-only effect, or another doubt; inactive = no such curve, though single readings can be large; an effect the other way counts as inactive or inconclusive.
Potency is read from the fitted curve at half-maximal effect.

Chain of N-terminal Xaa-Pro-Lys N-methyltransferase 1 (Homo sapiens) (Q9BV86 whole entry, looked up): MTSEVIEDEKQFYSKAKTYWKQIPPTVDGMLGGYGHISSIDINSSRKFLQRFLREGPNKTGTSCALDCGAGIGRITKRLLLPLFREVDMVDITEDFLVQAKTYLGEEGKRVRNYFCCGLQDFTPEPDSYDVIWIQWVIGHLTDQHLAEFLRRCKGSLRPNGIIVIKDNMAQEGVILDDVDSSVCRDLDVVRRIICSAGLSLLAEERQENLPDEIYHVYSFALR

Test system in the first assay: not listed separately
Description: qHTS of pediatric cancer cell lines to identify multiple opportunities for drug repurposing: Confirmatory screen for Rh30 cells (AID 1347126). Also: nearly all actives have a fitted effect of over 55% in size. Particulars: Rh30 rhabdomyosarcoma cell viability; series mostly up to 45.9 µM. Summed up:
(§1)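 Cells (500-1,000/well) in growth media were settled 5 h at 37 degrees C, then given compounds for 48 h. Viability was read as CellTiter-Glo luminescence. Primary runs used MIPE at 11 points (0.78 nM-46 µM) and NPC at 8 points (0.59 nM-46 µM); follow-ups used 11 points.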
(qHTS replaces the single test concentration by a dilution series.)
For the compound `CC(=Cc1csc(C)n1)[C@@H]1C[C@H]2O[C@]2(C)CCC[C@H](C)[C@@H](O)[C@@H](C)C(=O)C(C)(C)[C@@H](O)CC(=O)O1`, the Potency entry was “inactive”.

`COC1=CC(C)=C[C@@H](C)[C@@H](O)[C@@H](C)CC(C)=CC=C[C@H](OC)[C@H]([C@@H](C)[C@@H](O)[C@H](C)[C@@]2(O)C[C@@H](O)[C@H](C)[C@@H](C(C)C)O2)OC1=O`: the Potency was 10.4 µM (active).

`S=C(SSC(=S)N1CCCCC1)N1CCCCC1`: the Potency was 36.9 µM (active).

With `CO[C@H]1CCC(O[C@H]2C[C@H]([C@]3(C)CC[C@]4(C[C@H](O)[C@@H](C)[C@@H]([C@@H](C)C=C(C)C(=O)[C@H](C)C[C@H](C)C(=O)O)O4)O3)O[C@]3(O[C@@H]([C@H]4O[C@@](O)(CO)[C@H](C)C[C@H]4C)C[C@H]3C)[C@H]2C)O[C@H]1C` (some centres undefined), the Potency entry is “inactive”.

Consider `O=[N+]([O-])c1c(Cl)c(Cl)cc(Cl)c1Cl`, for which the Potency entry is “inactive”.

Test system in a further assay: not listed separately
Kind of assay: qHTS of pediatric cancer cell lines to identify multiple opportunities for drug repurposing: Confirmatory screen for OHS-50 cells (AID 1347128).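 Also: compound exposure lasted 48 h at 37 degrees C; nearly all actives have a fitted effect of over 55% in size.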 Conditions: OHS-50 osteosarcoma cells viability; series mostly up to 45.9 µM. Summed up:
as §1
For the compound `CC(=Cc1csc(C)n1)[C@@H]1C[C@H]2O[C@]2(C)CCC[C@H](C)[C@@H](O)[C@@H](C)C(=O)C(C)(C)[C@@H](O)CC(=O)O1`, the Potency is 0.0131 µM (active).

Take `CC=C(C)C(=O)N[C@@H](c1ccccc1)[C@@H](O)C(=O)O[C@H]1C[C@@]2(O)[C@@H](OC(=O)c3ccccc3)[C@@H]3[C@]4(OC(C)=O)CO[C@@H]4C[C@H](O)[C@@]3(C)C(=O)[C@H](OC(C)=O)C(=C1C)C2(C)C`: the Potency is 0.0414 µM (active).

Consider `CO[C@H]1CCC(O[C@H]2C[C@H]([C@]3(C)CC[C@]4(C[C@H](O)[C@@H](C)[C@@H]([C@@H](C)C=C(C)C(=O)[C@H](C)C[C@H](C)C(=O)O)O4)O3)O[C@]3(O[C@@H]([C@H]4O[C@@](O)(CO)[C@H](C)C[C@H]4C)C[C@H]3C)[C@H]2C)O[C@H]1C` (some centres undefined), for which the Potency was 2.61 µM (active).

Test system in a further assay: not listed separately
Kind of assay: qHTS of pediatric cancer cell lines to identify multiple opportunities for drug repurposing: Confirmatory screen for SK-N-SH cells (AID 1347129).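 Also: cells exposed to compound for 48 h before viability read; nearly all actives have a fitted effect of over 60% in size.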 Conditions: SK-N-SH neuroblastoma cell viability; series mostly up to 46.1 µM. Summed up: as §1
Turning to `COc1ccc(C(=O)c2c(C)n(CCN3CCOCC3)c3cc(I)ccc23)cc1`, the Potency result was “inactive”.

`C=CCON=C(C[C@H]1O[C@@H]2O[C@]3(C)CC[C@@H]4[C@H](C)CC[C@@H]([C@H]1C)[C@@]24OO3)[C@H]1O[C@@H]2O[C@]3(C)CC[C@H]4[C@H](C)CC[C@@H]([C@@H]1C)[C@@]24OO3`: the Potency entry was “inactive”.

Turning to `COC1=CC(C)=C[C@@H](C)[C@@H](O)[C@@H](C)CC(C)=CC=C[C@H](OC)[C@H]([C@@H](C)[C@@H](O)[C@H](C)[C@@]2(O)C[C@@H](O)[C@H](C)[C@@H](C(C)C)O2)OC1=O`, the Potency entry is “inactive”.

Consider `S=C(SSC(=S)N1CCCCC1)N1CCCCC1`, for which the Potency entry is “inactive”.

`CO[C@H]1CCC(O[C@H]2C[C@H]([C@]3(C)CC[C@]4(C[C@H](O)[C@@H](C)[C@@H]([C@@H](C)C=C(C)C(=O)[C@H](C)C[C@H](C)C(=O)O)O4)O3)O[C@]3(O[C@@H]([C@H]4O[C@@](O)(CO)[C@H](C)C[C@H]4C)C[C@H]3C)[C@H]2C)O[C@H]1C` (some centres undefined): the Potency was 5.26 µM (active).

As for `O=[N+]([O-])c1c(Cl)c(Cl)cc(Cl)c1Cl`, the Potency entry is “inactive”.

In another assay the target is N-terminal Xaa-Pro-Lys N-methyltransferase 1 (Homo sapiens) (UniProt Q9BV86). Kind of assay: qHTS Assay for Inhibitors of N-terminal methyltransferase 1 (NTMT1): LOPAC validation of the NTMT1 SAHH-coupled ThioGlo3 Assay (AID 1347143).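 Also: SAH from peptide methylation measured as thiol fluorescence via SAHH coupling and ThioGlo3; nearly all actives have a fitted effect of over 70% in size.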 Conditions: recombinant NTMT1, SAHH-coupled ThioGlo3 fluorescence; series mostly up to 114 µM. Summed up:
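In this qHTS pilot against the LOPAC set, 125nM NTMT1 met compounds tested at multiple concentrations, and fluorescence was normalized to background.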
Consider `C=CCN1CC[C@]23CCCCC2[C@H]1Cc1ccc(O)cc13` (some centres undefined), for which the Potency result was “inactive”.

In the case of `CCCN1CCC[C@H](c2cccc(O)c2)C1`, the Potency entry was “inactive”.

Turning to `O=C(O)CC[N+](=O)[O-]`, the Potency result was “inactive”.

`CC(=O)[C@H]1CCC2C3CC[C@H]4C[C@H](O)CC[C@]4(C)C3CC[C@@]21C` (some centres undefined): the Potency result is “inactive”.

Consider `NC(=O)CN1CC(O)CC1=O` (centres undefined), for which the Potency entry was “inactive”.

In the case of `Cn1cnc(CCN)c1`, the Potency entry was “inactive”.

On to `CCCCc1ccc(C(=O)O)nc1`, for which the Potency result is “inactive”.

On to `Clc1cnc(Oc2ccc(Oc3ncc(Cl)cc3Cl)cc2)c(Cl)c1`, for which the Potency result was “inactive”.

Regarding `COc1cc(C(O)CN)ccc1O` (centres undefined), the Potency entry was “inactive”.

As to `COC(=O)[C@@H](N)CCCN=C(N)N[N+](=O)[O-]`, the Potency result is “inactive”.

For `C[C@]12N[C@H](Cc3ccccc31)c1ccccc12`, the Potency entry is “inactive”.

Regarding `CC1=NN=C(c2ccc(N)cc2)c2cc3c(cc2C1)OCO3`, the Potency was 56.2 µM (active).

As for `CN1C2CCC1CC(OC(=O)c1cc(Cl)cc(Cl)c1)C2` (centres undefined), the Potency result was “inactive”.

As for `CC(C)NC(C)Cc1ccc(I)cc1` (centres undefined), the Potency result is “inactive”.

Regarding `C[N+]1(C)C2CCC1CC(OC(=O)C(CO)c1ccccc1)C2` (centres undefined), the Potency result was “inactive”.

For `NC(N)=NOCCC(N)C(=O)O` (centres undefined), the Potency result was “inactive”.

Regarding `c1ccc2sc(C3(N4CCCCC4)CCCCC3)cc2c1`, the Potency entry is “inactive”.

Turning to `CS(=N)(=O)CC[C@H](N)C(=O)O` (some centres undefined), the Potency result was “inactive”.

For the compound `COc1ccc2c(c[n+](C)c3c4cc5c(cc4ccc23)OCO5)c1OC`, the Potency is 25.1 µM (active).

In the case of `C[C@]12CCC3C(CC[C@H]4C[C@H](O)CC[C@]34C)C1CC[C@@H]2C(=O)CO` (some centres undefined), the Potency entry is “inactive”.

As for `O=C(O)[C@@H]1CCN1`, the Potency result is “inactive”.

For the compound `NC(CCP(=O)(O)O)C(=O)O` (centres undefined), the Potency entry was “inactive”.

On to `CC[C@@H]1C(=O)OC[C@@H]1Cc1cncn1C`, for which the Potency entry was “inactive”.

Consider `C[N+]1(C)C2CC(OC(=O)[C@H](CO)c3ccccc3)CC1C1OC12` (some centres undefined), for which the Potency entry is “inactive”.

Take `c1ccc(C2(c3ccccc3)CC2C2=NCCN2)cc1` (centres undefined): the Potency result was “inactive”.

With `C[C@@H]1O[C@H](C[N+](C)(C)C)C[C@H]1O`, the Potency entry was “inactive”.

Another assay has as its system Zika virus NS2B-NS3 protease (unlinked). Description: Optimization of GU AMC qHTS for Zika virus inhibitors: Unlinked NS2B-NS3 protease assay (AID 1347151). Also: nearly all actives have a fitted effect of over 80% in size. Conditions: recombinant ZIKV NS2B-NS3 protease, fluorogenic AMC substrate; series mostly up to 52.5 µM. Summed up: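 Unlinked protease (25 nM final); buffer 10 mM Tris-HCl pH 8.0 + 0.01% Tween 20; AMC substrate; 15 min RT, dark; Δfluorescence normalized to no-inhibitor/no-enzyme controls; 4-parameter Hill fit.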
For `CCCN1CCC[C@H](c2cccc(O)c2)C1`, the Potency result was “inactive”.

On to `NC(=O)CN1CC(O)CC1=O` (centres undefined), for which the Potency entry was “inactive”.

With `Clc1cnc(Oc2ccc(Oc3ncc(Cl)cc3Cl)cc2)c(Cl)c1`, the Potency entry is “inactive”.

`COC(=O)[C@@H](N)CCCN=C(N)N[N+](=O)[O-]`: the Potency result was “inactive”.

As for `c1ccc2sc(C3(N4CCCCC4)CCCCC3)cc2c1`, the Potency result was “inactive”.

Regarding `CS(=N)(=O)CC[C@H](N)C(=O)O` (some centres undefined), the Potency result was “inactive”.

As to `COc1ccc2c(c[n+](C)c3c4cc5c(cc4ccc23)OCO5)c1OC`, the Potency was 29.9 µM (active).

Consider `NC(CCP(=O)(O)O)C(=O)O` (centres undefined), for which the Potency result is “inactive”.

As for `c1ccc(C2(c3ccccc3)CC2C2=NCCN2)cc1` (centres undefined), the Potency result is “inactive”.
